“And” between values parts separate entries of the source, which are not always exact repeats. Equal entries are not always repeated. The whole screen tested about 5,500 compounds, of which about 2,000 (36%) were called active. Inconclusive results (about 18%) are left out. Cut-off read from the data, not from the text of the source: active = normalized growth mostly below about 0.91 (no sharp cut-off); inconclusive = no clear call, values can overlap the other calls; inactive = mostly above about 0.92. This is one part of the list.
Test: chemical genetic growth profiling, strain panel (AID 1159580);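 note: tested at 20 µM; growth read once vehicle control cultures reached saturation at 30 °C; 1 = growth at the plate median or of vehicle wells; lower values mean less growth of the strain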
Settings: growth OD

Measured: normalized growth

O=[N+]([O-])c1cc(O)c(O)c([N+](=O)[O-])c1
inactive: S. cerevisiae deletion strains, locus YJL187C, strain SWE1 (second series), stronger effect = lower value 1.02 | S. cerevisiae deletion strains, locus YJL187C, strain SWE1, stronger effect = lower value 1.01 | S. cerevisiae deletion strains, locus YJR075W, strain HOC1, stronger effect = lower value 1.05 | S. cerevisiae deletion strains, locus YKL009W, strain mrt4, stronger effect = lower value 1.01 | S. cerevisiae deletion strains, locus YKL068W, stronger effect = lower value 0.974 | S. cerevisiae deletion strains, locus YKL085W, strain MDH1 (second series), stronger effect = lower value 0.97 | S. cerevisiae deletion strains, locus YKL085W, strain MDH1, stronger effect = lower value 0.97 | S. cerevisiae deletion strains, locus YKL160W, strain elf1, stronger effect = lower value 1 | S. cerevisiae deletion strains, locus YKR001C, strain vps1, stronger effect = lower value 1 | S. cerevisiae deletion strains, locus YKR026C, strain gcn3, stronger effect = lower value 1.01 | S. cerevisiae deletion strains, locus YKR091W, strain srl3, stronger effect = lower value 1.01 | S. cerevisiae deletion strains, locus YLL001W, strain dnm1, stronger effect = lower value 1.01 | S. cerevisiae deletion strains, locus YLL026W, stronger effect = lower value 0.999 | S. cerevisiae deletion strains, locus YLL041C, strain sdh2, stronger effect = lower value 1.01 | S. cerevisiae deletion strains, locus YLR027C, strain aat2, stronger effect = lower value 1.02 | S. cerevisiae deletion strains, locus YLR039C, strain RIC1, stronger effect = lower value 0.958 | S. cerevisiae deletion strains, locus YLR058C, strain SHM2, stronger effect = lower value 1.01 | S. cerevisiae deletion strains, locus YLR102C, strain apc9, stronger effect = lower value 0.98 | S. cerevisiae deletion strains, locus YLR221C, strain rsa3, stronger effect = lower value 1.06 | S. cerevisiae deletion strains, locus YLR258W, strain gsy2, stronger effect = lower value 1.06 | S. cerevisiae deletion strains, locus YLR262C, strain YPT6 (second series), stronger effect = lower value 0.996 | S. cerevisiae deletion strains, locus YLR262C, strain YPT6, stronger effect = lower value 0.959 | S. cerevisiae deletion strains, locus YLR268W, strain sec22, stronger effect = lower value 0.972 | S. cerevisiae deletion strains, locus YLR320W, strain mms22, stronger effect = lower value 1.06 | S. cerevisiae deletion strains, locus YLR330W, strain CHS5, stronger effect = lower value 1.01 | S. cerevisiae deletion strains, locus YLR342W, strain FKS1 (second series), stronger effect = lower value 0.951 | S. cerevisiae deletion strains, locus YLR342W, strain FKS1, stronger effect = lower value 1.01 | S. cerevisiae deletion strains, locus YLR357W, strain rsc2, stronger effect = lower value 1.03 | S. cerevisiae deletion strains, locus YLR370C, strain arc18, stronger effect = lower value 1.01 | S. cerevisiae deletion strains, locus YLR371W, strain rom2, stronger effect = lower value 0.979 | S. cerevisiae deletion strains, locus YLR384C, strain iki3, stronger effect = lower value 1.01 | S. cerevisiae deletion strains, locus YLR418C, strain cdc73, stronger effect = lower value 0.908 | S. cerevisiae deletion strains, locus YML016C, strain PPZ1, stronger effect = lower value 1.01 | S. cerevisiae deletion strains, locus YML032C, strain rad52, stronger effect = lower value 1.01 | S. cerevisiae deletion strains, locus YML120C, strain ndi1, stronger effect = lower value 1.03 | S. cerevisiae deletion strains, locus YML124C, strain tub3, stronger effect = lower value 0.973 | S. cerevisiae deletion strains, locus YMR058W, strain fet3, stronger effect = lower value 1.04 | S. cerevisiae deletion strains, locus YMR078C, strain ctf18, stronger effect = lower value 0.985 | S. cerevisiae deletion strains, locus YMR125W, strain sto1, stronger effect = lower value 1.01 | S. cerevisiae deletion strains, locus YMR129W, stronger effect = lower value 1.01 | S. cerevisiae deletion strains, locus YMR205C, strain PFK2, stronger effect = lower value 1.01 | S. cerevisiae deletion strains, locus YMR223W, strain ubp8, stronger effect = lower value 0.971 | S. cerevisiae deletion strains, locus YMR231W, strain pep5, stronger effect = lower value 1.02 | S. cerevisiae deletion strains, locus YMR263W, strain SAP30, stronger effect = lower value 1.02 | S. cerevisiae deletion strains, locus YMR307W, strain GAS1, stronger effect = lower value 0.97 and 1.01 | S. cerevisiae deletion strains, locus YNL067W, strain RPL9B, stronger effect = lower value 1.02 | S. cerevisiae deletion strains, locus YNL071W, strain lat1, stronger effect = lower value 1.02 | S. cerevisiae deletion strains, locus YNL153C, strain GIM3, stronger effect = lower value 1.04 and 0.971 | S. cerevisiae deletion strains, locus YNL175C, strain NOP13, stronger effect = lower value 0.976 | S. cerevisiae deletion strains, locus YNL197C, strain WHI3, stronger effect = lower value 0.95 | S. cerevisiae deletion strains, locus YNL209W, strain ssb2, stronger effect = lower value 1.02 | S. cerevisiae deletion strains, locus YNL224C, strain SQS1, stronger effect = lower value 0.977 | S. cerevisiae deletion strains, locus YNL233W, strain BNI4, stronger effect = lower value 1 | S. cerevisiae deletion strains, locus YNL248C, strain rpa49, stronger effect = lower value 0.983 | S. cerevisiae deletion strains, locus YNL250W, strain rad50, stronger effect = lower value 0.955 | S. cerevisiae deletion strains, locus YNL271C, strain bni1, stronger effect = lower value 0.978 | S. cerevisiae deletion strains, locus YNL298W, strain CLA4, stronger effect = lower value 0.994 | S. cerevisiae deletion strains, locus YNL307C, strain MCK1, stronger effect = lower value 0.989 | S. cerevisiae deletion strains, locus YNL322C, strain KRE1 (second series), stronger effect = lower value 1.02 | S. cerevisiae deletion strains, locus YNL322C, strain KRE1, stronger effect = lower value 1 and 1.01 | S. cerevisiae deletion strains, locus YNR049C, strain mso1, stronger effect = lower value 1 | S. cerevisiae deletion strains, locus YNR052C, strain pop2, stronger effect = lower value 0.996 | S. cerevisiae deletion strains, locus YOL012C, strain htz1 1.22 | S. cerevisiae deletion strains, locus YOL147C, strain pex11, stronger effect = lower value 0.981 | S. cerevisiae deletion strains, locus YOR001W, strain rrp6, stronger effect = lower value 1.01 | S. cerevisiae deletion strains, locus YOR061W, strain CKA2, stronger effect = lower value 1.01 | S. cerevisiae deletion strains, locus YOR069W, strain VPS5, stronger effect = lower value 1 | S. cerevisiae deletion strains, locus YOR070C, strain gyp1, stronger effect = lower value 1.03 | S. cerevisiae deletion strains, locus YOR080W, strain dia2, stronger effect = lower value 1.02 | S. cerevisiae deletion strains, locus YOR083W, strain WHI5 (second series), stronger effect = lower value 0.992 | S. cerevisiae deletion strains, locus YOR083W, strain WHI5, stronger effect = lower value 1.01 | S. cerevisiae deletion strains, locus YOR106W, strain vam3, stronger effect = lower value 0.983 | S. cerevisiae deletion strains, locus YOR136W, strain idh2, stronger effect = lower value 0.981 | S. cerevisiae deletion strains, locus YOR144C, strain elg1, stronger effect = lower value 0.979 | S. cerevisiae deletion strains, locus YOR184W, strain ser1, stronger effect = lower value 0.985 | S. cerevisiae deletion strains, locus YOR265W, strain rbl2, stronger effect = lower value 1.02 | S. cerevisiae deletion strains, locus YOR270C, strain vph1, stronger effect = lower value 0.989 | S. cerevisiae deletion strains, locus YOR290C, strain snf2, stronger effect = lower value 1.02 | S. cerevisiae deletion strains, locus YOR316C, strain cot1, stronger effect = lower value 0.983 | S. cerevisiae deletion strains, locus YPL051W, strain arl3, stronger effect = lower value 1.04 | S. cerevisiae deletion strains, locus YPL055C, strain LGE1, stronger effect = lower value 1.01 and 1.06 | S. cerevisiae deletion strains, locus YPL078C, strain atp4, stronger effect = lower value 0.992 | S. cerevisiae deletion strains, locus YPL106C, strain sse1, stronger effect = lower value 1.07 | S. cerevisiae deletion strains, locus YPL240C, strain hsp82, stronger effect = lower value 0.995 | S. cerevisiae deletion strains, locus YPR119W, strain clb2, stronger effect = lower value 0.972 | S. cerevisiae deletion strains, locus YPR141C, strain kar3, stronger effect = lower value 0.954 | S. cerevisiae deletion strains, locus YPR163C, strain tif3, stronger effect = lower value 0.985 | S. cerevisiae deletion strains, locus YPR167C, strain met16, stronger effect = lower value 0.971 | S. cerevisiae deletion strains, strain wtn01, stronger effect = lower value 0.984 | S. cerevisiae strains, strain wild type, stronger effect = lower value 1.01

Source: PubChem BioAssay AID1159580 (chemical genetic matrix, 2015)
